The campaign covered roughly 220,000 compounds. About 920 (0.42%) were called active. Only a selection was taken, and actives are over-represented in it overall. A number with no mark means an inactive call. Rule as the data show it: active = inhibition above about 15%; inactive = the rest.
Each molecule was assayed against Transitional endoplasmic reticulum ATPase (Homo sapiens) (UniProt P55072) (assay: p97 ATP hydrolysis blockers – biochemical, primary screen (AID 1481;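 also: 0% = DMSO vehicle and 100% = wells lacking enzyme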)). Conditions: recombinant p97 ATPase, Kinase-Glo ATP luminescence, 3 h; at 8 µM; stronger effect = higher value.
Chain of Transitional endoplasmic reticulum ATPase (Homo sapiens) (P55072 whole entry, looked up): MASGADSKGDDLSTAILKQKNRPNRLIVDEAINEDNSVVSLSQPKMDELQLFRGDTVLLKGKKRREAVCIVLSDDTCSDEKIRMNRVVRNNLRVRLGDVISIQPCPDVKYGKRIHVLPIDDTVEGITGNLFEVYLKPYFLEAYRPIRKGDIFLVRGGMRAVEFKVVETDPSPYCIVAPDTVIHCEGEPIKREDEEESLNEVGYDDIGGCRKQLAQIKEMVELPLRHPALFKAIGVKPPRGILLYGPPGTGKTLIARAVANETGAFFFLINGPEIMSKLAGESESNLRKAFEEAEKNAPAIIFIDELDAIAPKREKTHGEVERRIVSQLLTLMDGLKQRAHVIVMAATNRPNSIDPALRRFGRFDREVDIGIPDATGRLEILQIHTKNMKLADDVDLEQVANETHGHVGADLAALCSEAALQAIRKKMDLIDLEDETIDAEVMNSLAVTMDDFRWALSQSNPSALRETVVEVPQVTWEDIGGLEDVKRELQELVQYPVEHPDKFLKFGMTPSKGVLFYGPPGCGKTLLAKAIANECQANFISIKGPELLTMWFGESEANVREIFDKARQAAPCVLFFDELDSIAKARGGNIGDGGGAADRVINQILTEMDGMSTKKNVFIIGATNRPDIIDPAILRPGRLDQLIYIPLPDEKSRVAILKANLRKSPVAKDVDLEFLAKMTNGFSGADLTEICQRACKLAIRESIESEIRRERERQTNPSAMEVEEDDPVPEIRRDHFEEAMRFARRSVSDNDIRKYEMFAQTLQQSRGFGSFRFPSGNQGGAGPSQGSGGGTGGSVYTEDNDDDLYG

SMILES	inhibition
CC1CCC(NC(=O)C2c3ccccc3C(=O)N2Cc2ccc3c(c2)OCO3)CC1 (stereo unspecified)	-6.03%
O=C(NCCCO)/C(=C\C=C\c1ccccc1)NC(=O)c1ccccc1Cl	6.57%
CCN(c1ccccc1)S(=O)(=O)c1ccc(N)cc1	21.5% (active)
Cc1cc(C)c2c(n1)nn1c(N3CCOCC3)cc(C)nc21	5.86%
CC(=O)NC1C(OCc2ccccc2)OC(COC(C)=O)C(OC(C)=O)C1OC(C)=O (stereo unspecified)	1.05%
COc1ccc(C(C(=O)NC2CCCCC2)N(C(=O)CCl)c2ccccc2Cl)cc1 (stereo unspecified)	-0.41%
COc1ccccc1N1CC(O)=C(c2nc3ccccc3s2)C1=N	6.21%
CCOc1nc(OCC)nc(-n2cc(-c3ccccc3)nn2)n1	24.2% (active)
CN(CC(=O)NCCc1ccccc1)S(=O)(=O)c1cnc[nH]1	-2.11%
Cc1nc(-c2ccccc2)sc1-c1nnc(C2CC2)o1	-11.7%
C=CCn1c(SCc2csc(C)n2)nc2scc(-c3ccc(C)o3)c2c1=O	3.29%
CCN(c1ccccc1)S(=O)(=O)c1ccc(NC(=O)C(C)(C)C)cc1	0.99%
Cc1ccc(C(=O)NC2CC(C)(C)NC(C)(C)C2)c(C)c1	-2.82%
COc1ccccc1-n1c(SCC(=O)O)nc2sc3c(c2c1=O)CCC3	-1.29%
O=C(CSc1nc2ccc([N+](=O)[O-])cc2[nH]1)c1ccc(Cl)cc1	2.81%
CC(=O)Nc1nc2c(s1)C(=O)NCC(C)(C)C2	0.86%

SMILES	inhibition
Cc1cc(C)c2cc(CN(Cc3cccs3)Cc3nnnn3CC3CCCO3)c(=O)[nH]c2c1 (stereo unspecified)	-6.18%
O=C(Nc1ccccc1Cl)/C(Cl)=C(\Cl)S(=O)c1ccccc1 (stereo unspecified)	20% (active)
CN1C(=O)/C(=C\c2cc(Br)cs2)c2ccccc21	7.61%
CCOc1ccc(C(c2c(C)[nH][nH]c2=O)c2c(C)[nH][nH]c2=O)cc1OCC	-3.3%
Nc1ccccc1Sc1ccc(C(F)(F)F)cc1[N+](=O)[O-]	-3.21%
Cc1ccc(S(=O)(=O)CC(=O)Nc2c(C)n(C)n(-c3ccccc3)c2=O)cc1	0.73%
Cc1ccc2nc(-c3ccc(NC(=O)c4cccnc4)cc3)oc2c1	-7.59%
CCC(C)CN1CCC(CO)(Cc2ccccc2Cl)CC1 (stereo unspecified)	-5.42%
CS(=O)(=O)N1CCC(C(=O)N2CCN(c3ccccc3)CC2)CC1	1.55%
C=CCOc1c(Br)cc(/C=N\n2nnnc2N)cc1OC	-2.19%
COc1ccc(N2CCC(CNC(=S)Nc3c(C)cccc3C)C2)cc1 (stereo unspecified)	1.49%
CC(NC(=S)Nc1ccc(S(N)(=O)=O)cc1)c1ccc2c(c1)OCO2 (stereo unspecified)	0.42%
O=C(CCl)N(Cc1cccc([N+](=O)[O-])c1)c1cccc(Cl)c1	-3.6%
Cc1cccc2cc(CN(Cc3nnnn3Cc3ccccc3)C3CCCC3)c(=O)[nH]c12	1.15%
C#CCOCCOCCOCCNc1nc(N2CCN(C(=O)C(Cc3ccc(O)cc3)n3cc(C(N)CC(C)C)nn3)CC2)nc(N2CCN(C(=O)C(Cc3ccc(O)cc3)n3cc(C(N)C(C)CC)nn3)CC2)n1 (stereo unspecified)	14.7% (active)

Source: PubChem BioAssay AID1481 (The Scripps Research Institute Molecular Screening Center, 2009)
